In PubChem BioAssay (NCATS):
Inconclusive results are not listed. Entries that show only a call come without a potency. Calls of active or inactive are those of the source. Unless noted, calls follow the shape of the full dose curve.

Tests used:
[1] = qHTS for Inhibitors of the Functional Ribonucleoprotein Complex (vRNP) of Lassa (LASV) Arenavirus: LASV Primary Screen - GLuc reporter signal (AID 1347082; calls by dose curve; tested in HEK293 reporter line; also: nearly all actives have a fitted effect of over 60% in size)
[2] = qHTS for Inhibitors of the Functional Ribonucleoprotein Complex (vRNP) of Lassa (LASV) Arenavirus: Viability assay - alamar blue signal for LASV Primary Screen (AID 1347083; calls by dose curve; tested in HEK293 reporter line; also: nearly all actives have a fitted effect of over 80% in size)
[3] = qHTS for Inhibitors of the Functional Ribonucleoprotein Complex (vRNP) of Lymphocytic Choriomeningitis Arenaviruses (LCMV): Viability assay - alamar blue signal for LCMV Primary Screen (AID 1347085; calls by dose curve; tested in HEK293 reporter line; also: nearly all actives have a fitted effect of over 80% in size)
[4] = molecular target: Nucleoprotein (Lymphocytic choriomeningitis virus (strain Armstrong)) (UniProt P09992); test: qHTS for Inhibitors of the Functional Ribonucleoprotein Complex (vRNP) of Lymphocytic Choriomeningitis Arenaviruses (LCMV): LCMV Primary Screen - GLuc reporter signal (AID 1347086); also: nearly all actives have a fitted effect of over 70% in size
Chain of Nucleoprotein (Lymphocytic choriomeningitis virus (strain Armstrong)) (P09992 whole entry, looked up): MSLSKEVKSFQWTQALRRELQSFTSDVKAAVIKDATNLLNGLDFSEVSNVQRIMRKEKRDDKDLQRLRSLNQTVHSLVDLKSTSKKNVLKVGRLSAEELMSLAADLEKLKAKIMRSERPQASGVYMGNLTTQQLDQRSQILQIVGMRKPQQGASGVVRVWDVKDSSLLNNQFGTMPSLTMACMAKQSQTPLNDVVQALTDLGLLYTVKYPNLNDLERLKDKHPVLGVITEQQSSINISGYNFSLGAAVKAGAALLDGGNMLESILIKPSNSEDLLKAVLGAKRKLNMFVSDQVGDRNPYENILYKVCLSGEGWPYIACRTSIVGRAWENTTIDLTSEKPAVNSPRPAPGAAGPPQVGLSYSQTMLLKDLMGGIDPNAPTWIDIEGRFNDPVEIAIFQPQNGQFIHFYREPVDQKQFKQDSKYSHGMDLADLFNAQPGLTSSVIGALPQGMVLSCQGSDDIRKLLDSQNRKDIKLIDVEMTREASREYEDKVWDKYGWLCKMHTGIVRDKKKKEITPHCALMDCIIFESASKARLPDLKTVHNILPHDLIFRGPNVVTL
Potency is read from the fitted curve at half-maximal effect.

Structure (SMILES): Cc1ccccc1C(=O)Nc1ccc(C(=O)N2CCCC(O)c3cc(Cl)ccc32)c(C)c1 (centres undefined)
- Potency [1]: inactive
- Potency [2]: inactive
- Potency [3]: inactive
- Potency [4]: inactive

Structure (SMILES): CC(C)NCC(O)c1ccc(O)c(O)c1 (centres undefined)
- Potency [1]: inactive
- Potency [2]: inactive
- Potency [3]: inactive
- Potency [4]: inactive

Structure (SMILES): CCCC(=O)Nc1ccc(OCC(O)CNC(C)C)c(C(C)=O)c1 (centres undefined)
- Potency [1]: inactive
- Potency [2]: inactive
- Potency [3]: inactive
- Potency [4]: inactive

Structure (SMILES): Cc1nc2n(c(=O)c1CCN1CCC(c3noc4cc(F)ccc34)CC1)CCC[C@H]2O
- Potency [1]: inactive
- Potency [2]: inactive
- Potency [3]: inactive
- Potency [4]: inactive

Structure (SMILES): CC(C)OC(=O)C(C)(C)Oc1ccc(C(=O)c2ccc(Cl)cc2)cc1
- Potency [1]: inactive
- Potency [2]: inactive
- Potency [3]: inactive
- Potency [4]: inactive

Structure (SMILES): CN1CCc2cccc3c2[C@H]1Cc1ccc(O)c(O)c1-3
- Potency [1]: inactive
- Potency [2]: inactive
- Potency [3]: inactive
- Potency [4]: inactive

Structure (SMILES): O=C(O)c1ccc(-n2nc(-c3ccccc3O)nc2-c2ccccc2O)cc1
- Potency [1]: inactive
- Potency [2]: inactive
- Potency [3]: inactive
- Potency [4]: inactive

Structure (SMILES): Cc1nc2n(c(=O)c1CCN1CCC(c3noc4cc(F)ccc34)CC1)CCCC2
- Potency [1]: inactive
- Potency [2]: inactive
- Potency [3]: inactive
- Potency [4]: inactive

Structure (SMILES): O=C1CCc2ccc(OCCCCN3CCN(c4cccc(Cl)c4Cl)CC3)cc2N1
- Potency [1]: inactive
- Potency [2]: inactive
- Potency [3]: inactive
- Potency [4]: inactive

Structure (SMILES): CC(C)C[C@H](NC(=O)[C@H](Cc1ccccc1)NC(=O)c1cnccn1)B(O)O
- Potency [1]: 0.485 µM (active)
- Potency [2]: 0.217 µM (active)
- Potency [3]: 0.685 µM (active)
- Potency [4]: 0.344 µM (active)

Structure (SMILES): Cc1ccc(S(=O)(=O)NC(=O)NN2CCCCCC2)cc1
- Potency [1]: inactive
- Potency [2]: inactive
- Potency [3]: inactive
- Potency [4]: inactive

Structure (SMILES): Cc1ccc2c(n1)Oc1ccc(C(C)C(=O)OCC(=O)N(C)C)cc1C2 (centres undefined)
- Potency [1]: inactive
- Potency [2]: inactive
- Potency [3]: inactive
- Potency [4]: inactive

Structure (SMILES): CCOc1ccc2ccccc2c1C(=O)N[C@@H]1C(=O)N2[C@@H]1SC(C)(C)[C@@H]2C(=O)O
- Potency [1]: inactive
- Potency [2]: inactive
- Potency [3]: inactive
- Potency [4]: inactive

Structure (SMILES): CC1(C)S[C@@H]2[C@H](NC(=O)[C@H](N)c3ccccc3)C(=O)N2[C@H]1C(=O)O
- Potency [1]: inactive
- Potency [2]: inactive
- Potency [3]: inactive
- Potency [4]: inactive

Structure (SMILES): O=C(NCCN1CCOCC1)c1ccc(Cl)cc1
- Potency [1]: inactive
- Potency [2]: inactive
- Potency [3]: inactive
- Potency [4]: inactive

Structure (SMILES): O=C(CCCN1CCC(O)(c2ccc(Cl)cc2)CC1)c1ccc(F)cc1
- Potency [1]: inactive
- Potency [2]: inactive
- Potency [3]: inactive
- Potency [4]: inactive

Structure (SMILES): CN1CC(=O)N/C1=N/C(=O)Nc1cccc(Cl)c1
- Potency [1]: inactive
- Potency [2]: inactive
- Potency [3]: inactive
- Potency [4]: inactive

Structure (SMILES): Cc1cn([C@H]2C=C[C@@H](CO)O2)c(=O)[nH]c1=O
- Potency [1]: inactive
- Potency [2]: inactive
- Potency [3]: inactive
- Potency [4]: inactive

Structure (SMILES): CN(C)CCc1c[nH]c2ccc(CS(=O)(=O)N3CCCC3)cc12
- Potency [1]: inactive
- Potency [2]: inactive
- Potency [3]: inactive
- Potency [4]: inactive

Structure (SMILES): C[C@@H]1CC(=O)NN=C1c1ccc(NN=C(C#N)C#N)cc1
- Potency [1]: inactive
- Potency [2]: inactive
- Potency [3]: inactive
- Potency [4]: inactive

Structure (SMILES): Nc1cccc2c1CN(C1CCC(=O)NC1=O)C2=O (centres undefined)
- Potency [1]: inactive
- Potency [2]: inactive
- Potency [3]: inactive
- Potency [4]: inactive
